Screens from PubChem BioAssay.
FBPA coupling cs: inhibits coupling enzyme system, counter-screen for aldolase hits; coupling enzyme system counterscreen, AmpLite Red fluorescence; activity change, negative = inhibition, % at 58.2 µM, hits read low; 290,000 tested, 0.67% active; in the data active = activity change below about -30%
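Fluorescence at 525 nm excitation and 598 nm emission measured inhibition of the coupled detection system without aldolase. Compounds (at 57.5 uM final) were preincubated 10 min at room temperature with coupling enzyme reagent before a 20 min substrate/AmpLite Red step.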
Tau fluor cs: counter-screen for tau fibril formation inhibitors. Potency, µM (titrated, usually from 57.7 µM), for inactives: at the top dose activity change, negative = decrease. 280,000 tested, 0.93% active. AID 1463. tau K18 P301L Alexa594 fluorescence, heparin fibrillization; note: potency is the fitted concentration of half-maximal effect; nearly all actives have a fitted effect of over 55% in size
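Human K18 P301L tau (15 uM unlabeled plus 0.24 uM Alexa 594-labeled, final) in 100 mM sodium acetate pH 7 was mixed with compound and 20 uM heparin and incubated 6 hr at 37 C.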
Tau fibril ThT: inhibitors of human tau fibril formation, thioflavin T binding; recombinant tau K18 P301L (four-repeat tau fragment), heparin-induced fibrillization, ThT fluorescence; Potency, µM (highest dose often 57.4 µM), for the others: at the top dose activity, negative = inhibition, hits mostly inhibitors; 270,000 tested, 2.1% active; note: potency is the fitted concentration of half-maximal effect; nearly all actives have a fitted effect of over 55% in size
Target sequence (P10636 561-689 P618L limits assumed): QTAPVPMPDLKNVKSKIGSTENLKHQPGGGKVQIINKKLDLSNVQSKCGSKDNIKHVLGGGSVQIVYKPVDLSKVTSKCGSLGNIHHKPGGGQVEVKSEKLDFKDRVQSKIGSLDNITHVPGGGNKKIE
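K18 P301L tau (15 uM + 0.24 uM Alexa 594-tagged), heparin 20 uM, NaOAc pH 7, 6 h 37 C; ThT 30 uM, 1 h RT, ex 450/em 510 nm.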
Tau fibril FP: inhibitors of human tau fibril formation. P10636. K18 P301L tau heparin fibrillization, Alexa594 FP, 6 h. Potency, µM (top dose mostly 57.7 µM), without a hit: top-dose activity, negative = inhibition, usual class: inhibitors. 280,000 tested, 0.39% active; note: potency is the fitted concentration of half-maximal effect; nearly all actives have a fitted effect of over 55% in size
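Steps: dispense K18 P301L tau (15 uM plus 0.24 uM Alexa 594 tracer, final) in pH 7 sodium acetate; add compound; add heparin (20 uM final); incubate 6 hr, 37 C; add ThT (30 uM final); after 1 hr ambient, read FP.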
Sfp inh: blocks B. subtilis Sfp PPTase activity. 310,000 tested, 3.5% active. Potency, µM, for inactives: largest response in the series, negative = inhibition, usual class: inhibitors. Biochemical Sfp PPTase activity, qHTS;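 note: the enzyme is Sfp with the accession as filed and its product quenches rhodamine fluorescence; potency is the fitted concentration of half-maximal effect; 0% = enzyme reaction without inhibitor and -100% = no enzyme wells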
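Reaction rates are the 30-min fluorescence difference (ex 525, em 598 nm) in wells containing 15 nM Sfp, 5 uM rhodamine-CoA and 12.5 uM BHQ-2-YbbR at pH 7.6 with 10 mM MgCl2.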
* marks the source's active call; other numbers are inactive results; ? = inconclusive; . = no result shown; [ ] = dose if it differs, or a comment. A selection: hits, their analogues and other compounds. The true share with any hit is near 5.2%. Unless noted, calls come from the whole dose curve; as a rule, active = well fitted curve in the direction sought with a large enough effect; inconclusive = small, poorly fitted or top-dose-only effect, or another doubt; inactive = no such curve, though single readings can be large; an effect the other way counts as inactive or inconclusive. Unless noted, % is set by controls: 0 for no effect and ±100 for the full control effect.

SMILES	FBPA coupling cs	Tau fluor cs	Tau fibril ThT	Tau fibril FP	Sfp inh
O=S1(=O)CCC(NC(=S)NC2CCS(=O)(=O)C2)C1 (stereo unspecified)	2	4%	6%	1%	5%
COc1cccc(Nc2nc(-c3sc(NC(=O)CC(C)C)nc3C)cs2)c1	-1	16µM*[quencher]	16µM*	6%	14%
Cc1cccc(-n2cnc3c(c2=O)c2nc4ccccc4nc2n3Cc2ccco2)c1	-1	-21%	?	?	3.5µM*
COc1ccc(-c2cn3nc(SCC(=O)Nc4cc(C)cc(C)c4)ccc3n2)cc1	.	-16%	-17%	-6%	.
CCN(CC)c1ccc(C(=O)NCc2nc3cccnc3n2Cc2ccc(C)cc2)cc1	.	-29%	?	5%	.
Nc1nnc(CC(=O)N/N=C/c2ccc(-c3ccc(F)cc3)o2)s1	-2	9%[0.0958 µM]	.	4%[0.0958 µM]	-15%
CC1=NN(c2ccc(C)cc2)C(=O)/C1=C\C=C\c1ccccc1	1	7.9µM*[quencher]	7.1µM*	?	?
COc1ccc(CNC(=O)Cn2ccc3cc(S(=O)(=O)N4CCCCC4)ccc32)c(OC)c1	.	-26%	-6%	6%	.
CC(=O)Nc1ccc(OCCOc2ccc(NC(C)=O)cc2)cc1	3	.	.	.	6%
COc1cc(/C=C2\SC(=S)N(CCC(=O)Nc3ccccc3)C2=O)cc(OC)c1OC	1	0%	4%	5%	?
COc1ccc(NC(=O)c2cccnc2Nc2ccc(OC)cc2)cc1	-2	14µM*[quencher]	?	?	-7%
CCCCC/C=C\C/C=C\C/C=C\CCCCCCC(=O)NCCCC(=O)O	-1	-6%	-5%	-2%	22%
O=C(CCCOc1ccccc1)N1CCN(c2ccccc2)CC1	-1	-20%	?	4%	7%
CC(=O)c1ccc(N2CCN(C(=O)c3cc4c(s3)-c3ccccc3OC4)CC2)cc1	.	-26%	?	-1%	.
COC(=O)Nc1sc2c(c1C(=O)NCc1ccco1)CCCC2	-2	-5%	-5%	1%	79µM*
O=C(O)c1cccc(NC2=C(Cl)C(=O)c3ccccc3C2=O)c1	-19	4µM*[quencher]	2.8µM*	25µM*	25µM*
O=C1CCC=C1C(O)c1ccc2c(c1)OCO2 (stereo unspecified)	1	-15%	-8%	-5%	8%
CC(=O)N1CCN(c2ccc(NC(=O)c3ccc([N+](=O)[O-])cc3)cc2)CC1	0	.	.	.	-11%
CNC1=C(N(C(C)=O)c2ccc(Br)cc2)C(=O)c2ccccc2C1=O	-56*	-10%	?	2%	11%
O=C1S/C(=C\c2cccs2)C(=O)N1c1ccc(O)cc1	0	.	.	.	3%
Cc1ccc(C)c(N2CCN(C(=O)CCS(=O)(=O)c3cc(Br)cc4c3N(C(=O)C3CC3)CC4)CC2)c1	.	-19%	-10%	-5%	.
O=C(NCc1ccco1)c1ccc(Oc2ccccc2)cc1	-3	-18%	-9%	2%	79µM*
c1ccc(Nc2ncnc3c2oc2ccccc23)cc1	0	-7%	-10%	2%	79µM*
COc1ccc(N(C)S(=O)(=O)c2cccc(C(=O)OCC(=O)Nc3sc4c(c3C#N)CCCCC4)c2)cc1	4	-16%	-3%	9%	18%
COc1cc(/C=N/Nc2nn3cnnc3c3ccccc23)ccc1O	-3	-17%	?	2%	40µM*
SMILES	FBPA coupling cs	Tau fluor cs	Tau fibril ThT	Tau fibril FP	Sfp inh
O=c1c2cn[nH]c2[nH]c(=S)n1-c1ccccc1	-4	-10%	-15%	?	14µM*
OCCn1nc2c3ccccc3nc-2n(-c2ccccc2)c1=S	-2	-5%	?	1%	50µM*
Cc1ccc(CNC(=O)[C@H](C)[C@H]2C[C@]2(C)[C@H](NC(=O)OCc2ccccc2)c2ccccc2)o1	1	-11%	?	-4%	50µM*
Cc1cc(C)c2cc(CN(CCN3CCCC3)C(=O)Nc3ccc(F)cc3)c(=O)[nH]c2c1	-13	-20%	?	?	9%
Cc1ccc(C)c(NC(=O)CSc2nnc(CSc3nc(C)cc(C)n3)n2Cc2ccco2)c1	4	3%	-4%	5%	45µM*
Cc1ccn2c(=O)cc(COc3ccc(NC(=O)COc4ccc(Cl)cc4)cc3)nc2c1	.	-7%	?	0%	.
CC1CN(c2ccc([N+](=O)[O-])c(NCCOc3ccccc3)c2)CC(C)N1 (stereo unspecified)	2	.	.	.	-5%
Cc1ccc(C2=NN(C(=O)CSc3nc4ncc(Cl)cc4[nH]3)C(c3ccco3)C2)cc1 (stereo unspecified)	3	-19%	?	-10%	45µM*
CCN1CCN(c2cc(C)c3cc(NC(=O)/C=C/c4cccc(Cl)c4)ccc3n2)CC1	.	3.5µM*[quencher]	3.2µM*	3%	.
COc1ccc(C2=NN(C(N)=S)C(c3ccco3)C2)cc1 (stereo unspecified)	0	-24%	?	-6%	11µM*
COc1ccc(NC(=O)c2cc3c(s2)-c2c(C)cccc2OC3)cc1Cl	.	-29%	?	?	.
COc1cccc(NC(=O)c2cc(-c3ccc(C)o3)nc3ccccc23)c1	0	.	.	.	50µM*
Cn1c(=O)[nH]c(=O)c2c1[nH]c(=S)n2Cc1ccc(Cl)cc1	5	.	.	.	8.9µM*
Cc1ccc(NC(=O)C2CCN(c3nc4ccccc4nc3C(F)(F)F)CC2)cc1F	.	-20%	6%	?	.
O=Cc1ccc(-c2ccccc2OC(F)(F)F)o1	-1	-9%	-7%	-6%	4%
O=[N+]([O-])c1ccc(CN2CCN(c3nc4ccccc4s3)CC2)cc1	3	.	.	.	-2%
O=C(NC(=S)Nc1ccccc1C(=O)O)c1cncc(Br)c1	3	.	.	.	10µM*
